This assay in a line: EMT-state selective cytotoxicity in co-culture – imaging, PC-3E GFP, TEM4-18 mCherry, primary screen (AID 1345086).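 On all read-outs here: cells exposed to compound for 72 h before imaging.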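 On red/green cell ratio (normalised): normalised mesenchymal count divided by normalised epithelial count so high means epithelial killing.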 The settings on record: PC-3E GFP / TEM4-18 mCherry co-culture, imaging cell counts, at 1 µM; for red/green cell ratio (normalised): actives lie on both sides, counts scaled to control wells, 1 = unselective.
The mark [1] stands for this setting: measured here: epithelial PC-3E GFP cell survival.
The mark [2] stands for this setting: measured here: mesenchymal TEM4-18 mCherry cell survival.

Structures are written as SMILES. The source made the active and inactive calls.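 How the source made its calls: active means compounds killing one labelled cell type while sparing the other, by normalised counts and ratio limits, not self-fluorescent; inactive means the rest.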

In the case of `C#CCN(C)Cc1ccccc1`, the red/green cell ratio (normalised) is 1.02 (inactive). The normalised cell number under setting [1] was found to be 1.04. Besides, the normalised cell number under setting [2] is 1.05.
On to `Nc1ncnc2nc[nH]c12`, for which the red/green cell ratio (normalised) was 1.1 (inactive). This compound gave a normalised cell number under setting [1] of 1.11. Besides, under setting [2], the normalised cell number turned out to be 1.22.
On to `CC1CCc2cc(F)cc3c(=O)c(C(=O)O)cn1c23` (centres undefined), for which the red/green cell ratio (normalised) is 1.19 (inactive). Also, the normalised cell number under setting [1] is 0.89. Also, the normalised cell number under setting [2] came out at 1.05.
For the compound `Oc1ccc(Cl)c2cccnc12`, the red/green cell ratio (normalised) is 1.13 (inactive). Further, the normalised cell number under setting [1] came out at 1.27. Under setting [2], the normalised cell number was 1.45.
In the case of `O=C1c2cccc(O)c2C(=O)c2c(O)cccc21`, the red/green cell ratio (normalised) is 1.24 (inactive). Moreover, under setting [1], the normalised cell number is 1.22. The same compound had a normalised cell number under setting [2] of 1.51.
For `Cc1cc(CC(=O)O)n(C)c1C(=O)c1ccc(Cl)cc1`, the red/green cell ratio (normalised) is 0.89 (inactive). The same compound came in with a normalised cell number under setting [1] of 1.1. For the same compound, the normalised cell number under setting [2] amounted to 0.98.
As for `O=C1C(=O)c2ccccc2C(O)=C1C1CCC(c2ccc(Cl)cc2)CC1` (centres undefined), the red/green cell ratio (normalised) is 0.91 (inactive). Also, under setting [1], the normalised cell number was found to be 1.07. The compound further showed a normalised cell number under setting [2] of 0.98.
On to `CCN(CC)CCOC(=O)C(c1ccccc1)c1ccccc1`, for which the red/green cell ratio (normalised) was 1.2 (inactive). The normalised cell number under setting [1] worked out at 1.02. Further, the normalised cell number under setting [2] turned out to be 1.22.
With `CC(=O)NO`, the red/green cell ratio (normalised) was 1.09 (inactive). This compound also came in with a normalised cell number under setting [1] of 1.08. The compound also yielded a normalised cell number under setting [2] of 1.18.
In the case of `O=C(O)c1ccc(S(=O)(=O)N(Cl)Cl)cc1`, the red/green cell ratio (normalised) was 0.95 (inactive). Under setting [1], this compound gave a normalised cell number of 1.13. Under setting [2], the normalised cell number amounted to 1.08.
For the compound `Nc1c2ccccc2nc2ccccc12`, the red/green cell ratio (normalised) was 0.95 (inactive). The normalised cell number under setting [1] worked out at 0.63. Also, the normalised cell number under setting [2] came to 0.6.
Take `CC(N)C(=O)OC(C)(C)Cc1ccc(Cl)cc1` (centres undefined): the red/green cell ratio (normalised) is 1.21 (inactive). This compound also showed a normalised cell number under setting [1] of 0.96. Besides, the normalised cell number under setting [2] is 1.16.
With `CCN(CC)C(C)CN1c2ccccc2Sc2ccccc21` (centres undefined), the red/green cell ratio (normalised) is 0.85 (inactive). The compound also showed a normalised cell number under setting [1] of 1.09. The same compound displayed a normalised cell number under setting [2] of 0.92.
As to `C=Cc1c(C)c2cc3[nH]c(cc4nc(cc5nc(cc1[nH]2)C(C)=C5CCC(=O)O)C(CCC(=O)O)=C4C)c(C)c3C=C`, the red/green cell ratio (normalised) was 1.18 (inactive). The same compound had a normalised cell number under setting [1] of 0.8. The normalised cell number under setting [2] was determined as 0.95.
On to `O=C(O)c1ccccc1Nc1cccc(C(F)(F)F)c1`, for which the red/green cell ratio (normalised) is 0.85 (inactive). Besides, under setting [1], the normalised cell number worked out at 1.18. This compound showed a normalised cell number under setting [2] of 1.
As for `CCC(=O)O[C@H]1[C@H](O[C@@H]2[C@@H](C)[C@H](O[C@H]3C[C@@](C)(OC)[C@@H](O)[C@H](C)O3)[C@@H](C)C(=O)O[C@H](CC)[C@@](C)(O)[C@H](O)[C@@H](C)C(=O)[C@H](C)C[C@@]2(C)O)O[C@H](C)C[C@@H]1N(C)C`, the red/green cell ratio (normalised) is 1.04 (inactive). Under setting [1], this compound registered a normalised cell number of 1.08. Besides, the normalised cell number under setting [2] amounted to 1.12.
`CC(=O)Oc1cccc(O)c1`: the red/green cell ratio (normalised) was 1.21 (inactive). The normalised cell number under setting [1] was 1.1. Also, under setting [2], the normalised cell number turned out to be 1.33.
As to `CC(=O)OCC1=C(C(=O)O)N2C(=O)[C@@H](NC(=O)CSc3ccncc3)[C@H]2SC1`, the red/green cell ratio (normalised) was 1.23 (inactive). Moreover, the normalised cell number under setting [1] was found to be 1. Under setting [2], the normalised cell number was determined as 1.24.
Consider `CC(NCCC(c1ccccc1)c1ccccc1)c1ccccc1` (centres undefined), for which the red/green cell ratio (normalised) is 0.89 (inactive). This compound also showed a normalised cell number under setting [1] of 0.97. Further, the normalised cell number under setting [2] stood at 0.86.
Consider `CCCCN(CCCC)CCCOC(=O)c1ccc(N)cc1`, for which the red/green cell ratio (normalised) is 1.16 (inactive). The same compound returned a normalised cell number under setting [1] of 1.04. In addition, the normalised cell number under setting [2] stood at 1.2.
On to `CCC(Cc1c(I)cc(I)c(N)c1I)C(=O)O` (centres undefined), for which the red/green cell ratio (normalised) is 1.11 (inactive). Besides, the normalised cell number under setting [1] worked out at 1.2. The normalised cell number under setting [2] came to 1.33.
With `COc1ccc2cc1Oc1ccc(cc1)C[C@H]1c3c(cc4c(c3Oc3cc5c(cc3OC)CCN(C)[C@@H]5C2)OCO4)CCN1C`, the red/green cell ratio (normalised) is 0.85 (inactive). This compound showed a normalised cell number under setting [1] of 0.93. This compound had a normalised cell number under setting [2] of 0.78.
For `CCC(=O)c1c(O)cc(O)cc1O`, the red/green cell ratio (normalised) is 0.9 (inactive). Under setting [1], this compound came in with a normalised cell number of 1.06. Besides, under setting [2], the normalised cell number turned out to be 0.96.
On the same counts, the results for `CC(=O)NCCCCCC(=O)O` are 0.96 (inactive), 0.98 and 0.95.
Regarding `Cc1cc(=O)n(-c2ccccc2)n1C`, the red/green cell ratio (normalised) was 1.02 (inactive). Under setting [1], this compound gave a normalised cell number of 1.24. In addition, the normalised cell number under setting [2] stood at 1.26.
For `Cn1c(=O)c2c(ncn2CCO)n(C)c1=O`, the red/green cell ratio (normalised) is 1.06 (inactive). This compound registered a normalised cell number under setting [1] of 0.95. The compound further registered a normalised cell number under setting [2] of 1.01.
As to `CC(C)(Oc1ccc(CCNC(=O)c2ccc(Cl)cc2)cc1)C(=O)O`, the red/green cell ratio (normalised) is 1.21 (inactive). The same compound returned a normalised cell number under setting [1] of 1.03. The same compound had a normalised cell number under setting [2] of 1.25.
Take `Cc1nc2n(c(=O)c1CCN1CCC(c3noc4cc(F)ccc34)CC1)CCC[C@H]2O`: the red/green cell ratio (normalised) was 1.17 (inactive). For the same compound, under setting [1], the normalised cell number is 0.84. Also, the normalised cell number under setting [2] is 0.98.

The record behind these values is PubChem BioAssay.
